HP1b binding inh: blocks HP1-beta chromodomain binding to methylated histone tails; P83916; AlphaScreen HP1-beta / biotin-H3K9me3 peptide binding; Potency, µM (top dose mostly 114 µM), for inactives: at the highest dose activity change, negative = inhibition, most hits filed as inhibitors; hit rate 0.56% among 390,000; also: potency is read from the fitted curve at half-maximal effect; nearly all actives have a fitted effect of over 70% in size
Target sequence (P83916 whole entry, looked up): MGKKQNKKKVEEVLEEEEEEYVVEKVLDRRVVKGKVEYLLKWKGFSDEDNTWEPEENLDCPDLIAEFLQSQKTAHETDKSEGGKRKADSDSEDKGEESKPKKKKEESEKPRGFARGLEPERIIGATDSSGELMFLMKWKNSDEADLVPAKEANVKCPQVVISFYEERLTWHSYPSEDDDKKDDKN
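AlphaScreen: HP1-beta (50 nM) preformed 30 min with biotin-H3(1-18)K9me3 peptide (50 nM) in PBS pH 7.4, 0.01% Tween-20. Compound added for 30 min at RT, then streptavidin donor/nickel chelate acceptor beads (10 ug/mL) for 30 min.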
Six1-Eya2 blk: inhibitors of human Six1/Eya2 interaction; Q15475+O00167; AlphaScreen GST-Six1/His-Eya2 binding, biochemical; stronger effect = lower value; activity change, % (test concentration not listed); hit rate 0.56% among 360,000; in the data active = activity change below about -65%; inconclusive = mostly about -30% to -63%; also: % is scaled to controls: 0 for no effect and ±100 for the full control effect
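GST-Six1 + His-Eya2 (5X stock: 250/500 nM); Tris pH 8.0, 300 mM NaCl, 0.05% BSA, 0.02% Tween 20; GSH donor/Ni acceptor beads; 1 h 37 °C dark; AlphaScreen readout.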
JMJD2A Tudor inh: blocks the human JMJD2A Tudor domain. Potency, µM (titrated, usually from 114 µM), inactives show top-dose activity change, negative = inhibition, most hits filed as inhibitors. AlphaScreen JMJD2A-Tudor / H3K4me3 peptide binding. hit rate 4.4% among 390,000. O75164; also: potency is read from the fitted curve at half-maximal effect; % is scaled to controls: 0 for no effect and ±100 for the full control effect; nearly all actives have a fitted effect of over 50% in size
BAZ2B inh: blocks human BAZ2B; Q9UIF8; AlphaScreen BAZ2B-H3K14Ac peptide displacement; Potency, µM (top dose mostly 114 µM), for inactives: top-dose activity change, negative = inhibition, most hits filed as inhibitors; hit rate 4.4% among 360,000; also: potency is read from the fitted curve at half-maximal effect; % is scaled to controls: 0 for no effect and ±100 for the full control effect; nearly all actives have a fitted effect of over 60% in size
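AlphaScreen displacement of biotin-H3(5-23)K14Ac peptide (50 nM final) from BAZ2B (50 nM final) in PBS pH 7.4, 0.01% Tween-20; complex preformed 30 min RT, then compounds (top 110 uM) 30 min RT, beads 20 min dark.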
CtBP-E1A blk: blocks the CtBP interaction with E1A; activity change, % (test concentration not listed); AlphaScreen GST-E1A/His-CtBP binding, 1536-well; stronger effect = lower value; hit rate 0.49% among 340,000; in the data active = activity change below about -65%; inconclusive = mostly about -30% to -63%; also: % is scaled to controls: 0 for no effect and ±100 for the full control effect
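Homogeneous bead-based format: GST-tagged E1A captured on glutathione donor beads, His-tagged CtBP on nickel acceptor beads; compounds precede bead addition by 2 h at 37 °C.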
G9a inh: inhibitors of human histone lysine methyltransferase G9a. Q96KQ7. G9a H3K9 monomethylation, AlphaScreen, 2 h. Potency, µM (top dose mostly 102 µM), for inactives: at the highest dose activity, negative = inhibition, most hits filed as inhibitors. hit rate 8.8% among 350,000. AID 504332; also: potency is read from the fitted curve at half-maximal effect; % is scaled to controls: 0 for no effect and ±100 for the full control effect; nearly all actives have a fitted effect of over 75% in size
Target sequence (Q96KQ7 913-1193 limits assumed): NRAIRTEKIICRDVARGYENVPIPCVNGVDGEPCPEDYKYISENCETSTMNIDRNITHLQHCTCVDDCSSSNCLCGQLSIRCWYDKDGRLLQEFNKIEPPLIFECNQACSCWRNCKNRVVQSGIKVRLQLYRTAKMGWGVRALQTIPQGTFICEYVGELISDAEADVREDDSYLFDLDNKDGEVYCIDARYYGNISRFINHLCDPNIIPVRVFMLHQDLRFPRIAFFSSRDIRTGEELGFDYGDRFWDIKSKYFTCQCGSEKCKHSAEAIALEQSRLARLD
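AlphaScreen detection with an anti-monomethyl H3K9 antibody quantified product after a 2 h room-temperature reaction containing 500 nM biotinylated H3K9 peptide, 20 µM SAM and 20 nM enzyme, which had been preincubated 15 min with compound.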
* = called active by the depositor; ? = inconclusive; nt = not tested or not shown; ! = a repeat was not active; [ ] = another dose, or the depositor's remark. Most compounds without a hit are left out; they make up all but 10% or so of the library. Unless noted, calls follow the shape of the dose curve; as a rule, active = well fitted inhibition curve with a large enough effect; inconclusive = small, poorly fitted or top-dose-only effect; inactive = no such curve, though single readings can be large or run the other way.

SMILES	HP1b binding inh	Six1-Eya2 blk	JMJD2A Tudor inh	BAZ2B inh	CtBP-E1A blk	G9a inh
Cc1cc(C)c(NC(=O)C2=CCN(S(=O)(=O)c3ccc(F)cc3)CC2)c(C)c1	36%	-2	-19%	2%	4	?
Cc1c(NC(=O)c2cc([N+](=O)[O-])ccc2N2CCOCC2)cccc1-c1nc2ccccc2o1	0%	nt	-24%	-25%	nt	0%[59 µM]
COc1cccc(-n2c(SCC(=O)Nc3ccc4c(c3)OCO4)nc3c([nH]c4ccccc43)c2=O)c1	8%[57 µM]	nt	-19%	-25%	nt	-4%[59 µM]
COc1cc(CCC(=O)NCc2ccc3c(c2)CCN3C(=O)c2ccccc2)cc(OC)c1OC	21%	nt	-14%	-7%	nt	-2%[59 µM]
O=C1C(=O)N(CCOCCO)C(c2ccccn2)/C1=C(\O)c1ccccc1 (stereo not drawn)	14%	1	?	?	7	18µM*
NCCS(=O)O	nt	nt	nt	nt	nt	19µM*!
CC(=O)c1ccc(NC(=O)/C(=C\c2ccccc2)NC(=O)/C=C/c2ccccc2)cc1	33%	0	-13%	-1%	-2	-3%
CCOc1ccc(CCNC(=O)c2ccc(C)c(-n3cnc4cccnc43)c2)cc1	40%	nt	4%	-14%	nt	?
CCOc1ccccc1NC(=O)c1csc(C)c1C	91%	4	48%	20%	15	35µM*
Cc1cccc(N(C(=O)c2snc(C(N)=O)c2N)C(C(=O)NCC2CCCO2)c2cccs2)c1 (stereo not drawn)	34%	4	-19%	1%	nt	10%
O=C(O)c1ccc(COc2ccc(/C=N/NC(=O)c3cccs3)cc2)cc1	3%	-15	-24%	-29%	-20	10µM*
CCN(CC)CCn1c(=S)[nH]c2ccc(Cl)cc2c1=O	19%	-10	-27%	-28%	2	32µM*
CCNS(=O)(=O)c1ccc(NC(=O)Cc2ccc(F)cc2)cc1	38%	5	-4%	1%	15	10%[12.7 µM]
Oc1ccc(-c2cnns2)c(O)c1	?	1	0.79µM*	-24%	-3	7.1µM*
Cc1ccc(-n2nc3c(N4CCCC(C(=O)NCc5ccccc5C)C4)nnc(C)c3c2C)cc1 (stereo not drawn)	33%	nt	-29%	-36%	nt	?
CCc1ccc2c(c1)c(=O)c(S(=O)(=O)c1ccc(Cl)cc1)cn2CC	21%	nt	-17%	56µM*	nt	2%[59 µM]
c1ccc(-c2cccc(N3CC[C@@]4(CCCNC4)C3)c2)cc1	nt	nt	nt	nt	nt	-40%[12.7 µM]
Cc1ccc(NC(=O)c2ccc3oc(=O)c(S(=O)(=O)c4ccccc4)cc3c2)cc1C	9%	nt	-13%	-10%	nt	-3%[59 µM]
COc1ccc(/C(C)=N/NC(=O)c2ccccc2OCc2ccccc2)c(OC)c1	-21%	5	18µM*	-38%	-1	5%
Cc1nn(C)c(Sc2ccccc2N)c1[N+](=O)[O-]	-17%	1	18µM*	-37%	nt	7.9µM*
Cc1ccc2cccc(OC(=O)c3c(F)cccc3Cl)c2n1	nt	2	nt	nt	1	nt
C#CCOCCOCCOCCNc1nc(N2CCN(C(=O)CCCCCCCCCCNC(=O)[C@H](CO)n3cc(CCCCCN)nn3)CC2)nc(N2CCN(C(=O)CCCCCCCCCCNC(=O)[C@H](CCCN=C(N)N)n3cc(C[C@@H](C)CC)nn3)CC2)n1	nt	nt	nt	50µM*	nt	3%[2.33 µM]
O=C(/C=C/c1ccccc1)NC(=S)NNC(=O)c1cccnc1	23%	-21	-19%	-8%	?	22µM*
COc1ccc(OC)c(C2c3c(oc4ccc(C)cc4c3=O)C(=O)N2CCCN(C)C)c1 (stereo not drawn)	30%	nt	-8%	-3%	nt	9%[59 µM]
CCCNC(=O)C(=O)NCc1ccccn1	12%	4	3%	-21%	5	?
SMILES	HP1b binding inh	Six1-Eya2 blk	JMJD2A Tudor inh	BAZ2B inh	CtBP-E1A blk	G9a inh
COc1ccc(NC(=S)NC(NC(C)=O)C(Cl)(Cl)Cl)c([N+](=O)[O-])c1 (stereo not drawn)	?	-2	-26%	-6%	2	11µM*
CC(C)CCN1CCC(CN2CCNC(=O)C2=O)CC1	28%	2	89µM*	nt	5	nt
O=S(=O)(c1ccc2nc(Nc3ccccc3)ccc2c1)N1CCCCC1	24%	2	28µM*	40µM*	-2	nt
CCSC1=C(C#N)C(c2ccc(C)o2)CC(=O)N1 (stereo not drawn)	20%	1	-21%	-11%	0	12%[12.7 µM]
CC(C)NC[C@H](O)c1cc(O)cc(O)c1	nt	nt	nt	nt	nt	-6%[12.7 µM]
O=C(Nc1ccc(-n2cccn2)cc1)C1CCCCN1Cc1cccc2cccnc12 (stereo not drawn)	12%	-15	-29%	?	-18	20%[59 µM]
C=CC[n+]1c(-c2ccccc2)csc1NC(C)(C)C	?	-27	-15%	50µM*	?	?
C=CCOc1ccc(CNc2ccc3[nH]c(=O)[nH]c3c2)cc1OC	6%	?	-11%	-27%	-7	45µM*
CCCCN(CCCC)S(=O)(=O)c1ccc(NC(=O)c2c(-c3ccccc3)noc2C)cc1	35%	nt	-12%	2%	nt	4%[59 µM]
COc1ccccc1CN(Cc1ccco1)c1cnc(S(C)(=O)=O)nc1C(=O)Nc1ccccc1Cl	14%	nt	?	?	nt	-41%[59 µM]
CCCn1nnc(NC(=S)NC(=O)Cc2ccccc2)n1	22%	-2	-1%	-1%	1	32µM*
Cc1cc(Oc2ccccc2)nc(-c2ccccc2O)n1	167%	18	119%	74%	21	128%[59 µM]
CCS(=O)(=O)Nc1cccc(-c2cn3c(n2)SCC3)c1	12%[57 µM]	0	-6%	-37%	nt	-16%
CC1CCc2c(sc(/N=C/N(C)C)c2C#N)C1 (stereo not drawn)	-4%	-8	-31%	40µM*	-1	22µM*
COC(=O)c1cc(C)sc1NC(=S)N1CCN(CCc2ccccc2)CC1	-11%	2	-28%	?	1	?
CC(C)c1ccc(N=C2NN=C(c3cccs3)CS2)cc1	-15%	-18	-33%	?	3	-4%
S=c1[nH]nc(CCc2ccccc2)n1Cc1ccccc1	20%	0	?	8%	-1	3.5µM*
Cc1ccc2c(c1)c1c(c(=O)n(-c3ccccc3)c(=O)n1CC(=O)c1ccc(F)cc1)n2C	2%	nt	-16%	-4%	nt	-7%[59 µM]
Cc1n[nH]c(=S)n1/N=C/c1ccccc1OCc1ccc(Cl)cc1Cl	42%	1	-11%	2%	-7	13%[59 µM]
Cc1ccccc1NS(=O)(=O)c1cc(C(=O)NCc2ccco2)ccc1C	11%	-13	-18%	-27%	-23	-11%[12.7 µM]
CCC(=O)N1c2ccccc2CC1C(=O)NCCc1ccccc1 (stereo not drawn)	4%	nt	-19%	-1%	nt	25%[59 µM]
CCOC(=O)c1c(C)[nH]c(C)c1C(=O)COC(=O)CCOc1ccccc1OC	-23%	-5	79µM*	-32%	-9	?
